The results in this text go back to PubChem BioAssay (NCI).

Compounds without any hit were thinned out: in the full panel of roughly 83,000, 20% have a hit.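 Plates (96-well) were seeded with cells, treated with compound at one concentration, and incubated for 48 hours before percent growth was determined.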 A number with no mark means an inactive call. Calls of active or inactive are those of the source. How the source made its calls: active means growth percent below 10; inactive means the rest.

Among the test systems are SK-MEL-2 melanoma; UO-31 renal; TK-10 renal; ACHN renal; CAKI-1 renal; A498 renal; EKVX NSCLC; SN12C renal; CCRF-CEM leukemia; MOLT-4 leukemia.
Common to all, as to experiment: NCI-60 one-dose screen, 48 h (100 = growth as untreated, 0 = no growth, -100 = all killed)
Common to all, as to conditions: 10 µM unless noted

Consider `COc1ccc(-c2nc3ccccn3c2-c2nc3ccc(Cl)cc3[nH]2)cc1`, for which the growth was 97.5% in the test with SK-MEL-2 melanoma; 97.6% in the test on UO-31 renal; 103% with TK-10 renal; 86.3% with ACHN renal; 93.2% in the test on CAKI-1 renal; 91.9% in the test with A498 renal.
Take `O=C(NCN1C(=O)c2cccc3cccc(c23)C1=O)N1CCC(Cc2ccccc2)CC1`: the growth was 93.4% with EKVX NSCLC; 99.2% in the test on SN12C renal; 72.2% in the test on UO-31 renal; 98% in the test on TK-10 renal; 101% with ACHN renal; 82.9% in the test with CAKI-1 renal. In addition, the growth is -36% (active) with A498 renal, 79.9% with CCRF-CEM leukemia and 84.7% with MOLT-4 leukemia.
For `O=C(c1ccccc1)C(CN1CCOCC1)c1ccccc1` (stereo not drawn), the growth was -8.58% (active) in the test on SK-MEL-2 melanoma; 28.1% in the test on SN12C renal; 11.2% in the test with UO-31 renal; 9.68% (active) in the test on TK-10 renal; 6.83% (active) in the test on ACHN renal; 93% in the test on A498 renal. Besides, the figures for the growth in the test on CCRF-CEM leukemia and in the test on MOLT-4 leukemia were 4.53% (active) and 19.2%, respectively.
As to `COc1cc2[nH]c(C(=O)c3cc(OC)c(OC)c(OC)c3)c(N)c2cc1C#CC1CC1`, the growth was 34.7% with SK-MEL-2 melanoma; 61% in the test on SN12C renal; 38.2% in the test on UO-31 renal; 92.2% in the test on TK-10 renal; 24.8% in the test on ACHN renal; -13.4% (active) with A498 renal. Besides, the growth is 24.9% in the test with CCRF-CEM leukemia and 44.5% in the test with MOLT-4 leukemia.
With `CC(C)=CCC[C@](C)(O)[C@H]1CC[C@]2(C)[C@@H]1CC[C@@H]1[C@@]3(C)C/C(=C/c4cccc([N+](=O)[O-])c4)C(=O)C(C)(C)[C@@H]3CC[C@]12C`, the growth in the test on EKVX NSCLC is 92.6%; with SN12C renal, 81.1%; in the test on UO-31 renal, 69.3%; in the test with TK-10 renal, 128%; with ACHN renal it was 98.9%; in the test on CAKI-1 renal, 51.9%. Also, the growth in the test on A498 renal is 92.6%; with CCRF-CEM leukemia, 76.3%; in the test on MOLT-4 leukemia it was 67.5%.
Consider `COc1ccc(C(=O)c2ccc(C)cc2)c(OC)c1OC`, for which the growth in the test on EKVX NSCLC is 92.7%; in the test with UO-31 renal, 72.6%; in the test on TK-10 renal, 97.7%; with ACHN renal it was 97.3%; in the test with CAKI-1 renal, 64.8%; with A498 renal, 70.1%. In addition, the growth is 89% in the test on CCRF-CEM leukemia and 46.8% in the test with MOLT-4 leukemia.
Take `Oc1ccccc1/C=N\NC(=S)Nc1ccc(F)cc1`: the growth is 29.8% in the test with EKVX NSCLC; 36.6% with SN12C renal; 7.46% (active) in the test with UO-31 renal; 49.1% with TK-10 renal; 13.8% with ACHN renal; -4.58% (active) in the test with CAKI-1 renal. Also, the growth with A498 renal is 91.9%; in the test with CCRF-CEM leukemia, 14%; with MOLT-4 leukemia, 7.67% (active).
Take `CCOC(=O)N1CCN(CCCCOc2ccc(C(C)(C)CC)cc2)CC1`: the growth with EKVX NSCLC is 99.1%; in the test on SN12C renal it was 95.7%; in the test with UO-31 renal, 83.1%; in the test on TK-10 renal it was 120%; in the test with ACHN renal it was 97.3%; in the test with CAKI-1 renal, 85.8%. Also, the growth with A498 renal is 108%; in the test with CCRF-CEM leukemia, 73%; in the test on MOLT-4 leukemia it was 67.2%.
As for `Cc1ccc(N(CC(=O)Nc2ccc(S(=O)(=O)NC3CCN(C)CC3)cc2)S(=O)(=O)c2ccc(Cl)cc2)cc1`, the growth in the test with EKVX NSCLC is 99.4%; with SN12C renal it was 85%; in the test with UO-31 renal it was 83.3%; with TK-10 renal it was 105%; in the test on ACHN renal it was 96.6%; in the test with CAKI-1 renal, 89%. In addition, the growth with A498 renal was 84.6%; in the test with CCRF-CEM leukemia, 20.9%; with MOLT-4 leukemia it was 70.5%.
On to `CC(c1ccccc1)N1C(=O)C(C2SC(=S)N(C(C)c3ccccc3)C2=O)SC1=S` (stereo not drawn), for which the growth is 94.4% with EKVX NSCLC; 85.5% with SN12C renal; 66.5% with UO-31 renal; 106% in the test with TK-10 renal; 74.4% in the test on ACHN renal; 66.6% in the test on CAKI-1 renal. In addition, the growth with A498 renal was 106%; in the test on CCRF-CEM leukemia it was 54.1%; in the test on MOLT-4 leukemia it was 78.8%.
For `NC(Cc1ccc(O)cc1)C(=O)N/N=C/c1ccccc1O` (stereo not drawn), the growth in the test on SN12C renal was 114%; with UO-31 renal, 74.6%; with TK-10 renal it was 98%; with ACHN renal it was 116%; with CAKI-1 renal it was 107%; with A498 renal it was 103%. Also, the growth was 81.2% in the test with CCRF-CEM leukemia and 75.6% in the test on MOLT-4 leukemia.
For `COC(=O)[C@]12CC[C@@H](C)[C@H](C)[C@@H]1C1=CC[C@@H]3[C@@]4(C)C(c5ncon5)=C[C@@](C)(CO)C4=CC[C@@]3(C)[C@]1(C)CC2`, the growth is -76.5% (active) in the test with EKVX NSCLC; -14.4% (active) in the test on SN12C renal; -93.5% (active) in the test with UO-31 renal; 1.76% (active) in the test on TK-10 renal; -89.4% (active) in the test on ACHN renal; 20.6% with CAKI-1 renal. Further, the growth in the test with A498 renal was -36.4% (active); in the test with CCRF-CEM leukemia, -52.5% (active); in the test with MOLT-4 leukemia, -42.8% (active).
As for `Cc1csc(Nc2nc(-c3ccc(Cl)cc3)nc(C(Cl)(Cl)Cl)n2)n1`, the growth in the test with EKVX NSCLC is 76.6%; in the test on SN12C renal it was 94.1%; in the test with UO-31 renal it was 84.8%; in the test with TK-10 renal it was 100%; in the test with ACHN renal it was 49.5%; in the test on CAKI-1 renal, 78.1%. The growth was 85.2% in the test on A498 renal, 90% with CCRF-CEM leukemia and 84.4% in the test on MOLT-4 leukemia.
On to `C/C(=N\Nc1ccc2ccccc2n1)c1ccccn1`, for which the growth in the test on SN12C renal is 17.5%; with UO-31 renal, -39.2% (active); in the test with TK-10 renal, 15.2%; with ACHN renal, -3.16% (active); in the test with CAKI-1 renal, -10.9% (active); in the test on A498 renal, 11.1%. Moreover, the growth with CCRF-CEM leukemia was -5.75% (active); with MOLT-4 leukemia, 1.13% (active).
